The text below walks through data of PubChem BioAssay (NCATS).

Test [1] can be described thus: P-glycoprotein substrates identified in KB-8-5-11 adenocarcinoma cell line, qHTS therapeutic library screen (AID 1346987). Also: nearly all actives have a fitted effect of over 65% in size. The following applies: KB-8-5-11 (P-gp overexpressing) viability, CellTiter-Glo, 72 h; series mostly up to 44.5 µM. In outline:
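Luminescence from CellTiter-Glo, read 5 min after addition, quantified survival of KB-8-5-11 (P-gp-overexpressing) cells exposed to compounds for 72 h. AC50 was derived from concentration-response curves.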
Background: Quantitative high-throughput screening tests each substance at several concentrations.

Test [2] deals with Zika virus NS2B-NS3 protease (unlinked complex). Nature of the test: Primary screen GU Rhodamine qHTS for Zika virus inhibitors: Unlinked NS2B-NS3 protease assay (AID 1347159). Also: nearly all actives have a fitted effect of over 60% in size. Also: potency is read from the fitted curve at half-maximal effect. The following applies: Recombinant ZIKV NS2B-NS3 protease, Rhodamine110 substrate fluorescence; series mostly up to 107 µM. In outline:
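Enzyme 25 nM in Tris-HCl pH 8.0 + 0.01% Tween 20; compounds up to 114 microM, 15 min RT dark; + Rhod110 substrate 1.5 microM; read t0 and 15 min; delta fluorescence → % inhibition → 4-parameter Hill fit.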

Test [3] can be described thus: Confirmatory screen GU Rhodamine qHTS for Zika virus inhibitors qHTS (AID 1347157). Also: nearly all actives have a fitted effect of over 70% in size. Also: potency is read from the fitted curve at half-maximal effect. The following applies: purified enzyme assay, Rhodamine110 substrate fluorescence, 15 min; series mostly up to 114 µM. Summed up:
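Noncovalent NS2B hydrophilic domain/NS3 protease complex (25 nM final) in 10 mM Tris-HCl pH 8.0, 0.01% Tween 20, preincubated 15 min with compounds (up to 114 microM), then 1.5 microM Rhodamine110 substrate. Fluorescence change over 15 min fitted to 4-parameter Hill.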

A short description of test [4]: Confirmatory screen NINDS Rhodamine qHTS for Zika virus inhibitors (AID 1347161). Also: nearly all actives have a fitted effect of over 60% in size. Also: potency is read from the fitted curve at half-maximal effect. The following applies: purified enzyme assay, Rhodamine110 substrate fluorescence, 15 min; series mostly up to 114 µM. Summed up: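 Each compound, titrated, sat 15 min with 25 nM linked protease before 1.5 microM Rhodamine110 substrate went in. Fluorescence gain over the next 15 min, in pH 8.0 Tris with Tween 20, gave Hill-fitted curves.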

For test [5], the system named is Zika virus NS2B-NS3 protease (linked construct). As to the kind of experiment: Primary screen NINDS Rhodamine qHTS for Zika virus inhibitors (AID 1347160). Also: nearly all actives have a fitted effect of over 55% in size. Also: potency is read from the fitted curve at half-maximal effect. The following applies: purified NS2B-NS3 protease, Rhodamine110 substrate fluorescence; series mostly up to 33.1 µM. In outline: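 Enzyme (25 nM, linked NS2B-NS3) was preincubated 15 min with compound in 10 mM Tris-HCl pH 8.0, 0.01% Tween 20. Rhodamine110 substrate (1.5 microM) was then added and fluorescence read at start and after 15 min.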

A short description of test [6]: ZIKV-mCherry secondary qHTS for Zika virus inhibitors (AID 1347158). Also: top concentration of the series differs between compounds. The following applies: Vero cells, ZIKV-mCherry infection imaging, 48-72 h; series mostly up to 49.2 µM. Summed up:
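Compounds were tested in Vero monkey kidney cells infected with recombinant mCherry-expressing Zika virus at MOI 1 for 48-72 h at 37 °C. Fixed cells were nuclear-stained and imaged, and infection rate was taken as the fraction of mCherry-positive cells.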

Test [7] in a line: Vero cells viability qHTS for Zika virus inhibitors (AID 1347167). The following applies: cytotoxicity counter-screen (Zika); series mostly up to 45.9 µM. Summed up: (§1)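 qHTS titration; 24-48 h compound exposure, 37 degrees C/5% CO2; DMEM, 4% FBS; CellTiter Glo ATP luminescence.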
Test [8] can be described thus: HepG2 cells viability qHTS for Zika virus inhibitors (AID 1347168). The following applies: Zika counter-screen; series mostly up to 45.9 µM. Summed up: as §1
Test [9] concerns Zika virus NS2B-NS3 protease (linked construct). Nature of the test: Confirmatory screen NINDS AMC qHTS for Zika virus inhibitors (AID 1347152).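 Also: AMC fluorescence gain from cleaved Bz-Nle-KRR-AMC substrate over 15 min; top concentration of the series differs between compounds; nearly all actives have a fitted effect of over 70% in size.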 The following applies: Purified linked NS2B-NS3, AMC substrate fluorescence; series mostly up to 56.6 µM. Summed up: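 Linked NS2B-NS3 protease, 1 nM, in 10 mM Tris-HCl pH 8.0, 0.01% Tween 20; compounds preincubated 15 min at room temperature. Nle-KRR-AMC 10 microM (Km 18.3 µM); 15-min fluorescence change (340/450 nm) fitted to 4-parameter Hill.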

Test [10] deals with Zika virus NS2B-NS3 protease (linked). Nature of the test: 384 well plate NINDS AMC confirmatory qHTS for Zika virus inhibitors (AID 1347163). Also: potency is read from the fitted curve at half-maximal effect; nearly all actives have a fitted effect of over 50% in size. The following applies: Recombinant NS2B-NS3 protease, Ac-VKTGKR-AMC fluorescence; series mostly up to 100 µM. Summed up: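 Fluorescence at 355/460 nm was read after 25 minutes of cleavage of 30 microM Ac-VKTGKR-AMC at room temperature, in the dark. Before substrate addition, compounds (up to 1 mM final) sat ~15 minutes with 5, 30 or 60 nM linked protease. Signals were normalized to no-enzyme and no-inhibitor wells.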

Results filed as inconclusive are left out. The source made the active and inactive calls. Calls follow the shape of the dose curve; as a rule, active = well fitted curve in the direction sought with a large enough effect; inconclusive = small, poorly fitted or top-dose-only effect, or another doubt; inactive = no such curve, though single readings can be large; an effect the other way counts as inactive or inconclusive. Where a SMILES comes first, the peptide text is derived from it. The star is where a group is joined. Hexanoyl = CCCCCC(=O)*

Consider `CC1OC(OC2C(OC3C(O[C@H]4CC[C@@]5(C)C(CC[C@]6(C)C5CC=C5C7CC(C)(C)CC(O)[C@]7(C)CC[C@]56C)C4(C)C)OC(C(=O)O)C(O)C3O)OCC(O)C2O)C(O)C(O)C1O` (some centres undefined), for which, in test [1], the outcome is “inactive [at 9.29 µM]”. Besides, in test [2], the Potency is 7.94 µM (active).
On the same counts, the results for `COc1cccc(C)c1C(=O)O[C@@H]1C[C@H](O[C@H]2[C@H](O)C[C@H](O[C@@H]3CCC[C@H]4[C@H]3C=C[C@@H]3CCCC/C=C/[C@H]5C=C(C(=O)O)[C@@H](C)C[C@@]56OC(=O)C(=C6O)OC(=O)[C@@]34C)O[C@@H]2C)O[C@H](C)[C@H]1O` are “inactive [at 9.29 µM]” and “inactive”.
As to `CC1CCC2(C(=O)O)CCC3(C)C(=CCC4C5(C)CCC(O)C(C)(C(=O)O)C5CCC43C)C2C1(C)O` (centres undefined), the Potency entry in test [1] and in test [2] was “inactive” in each case.
`CCCCCC(=O)N1CCC[C@H]1C(=O)N[C@@H](Cc1ccc(O)cc1)C(=O)OC` (Hexanoyl-Pro-Tyr-OMe): the Potency entry in test [1], in test [3], in test [2] and in [4] was “inactive” in each case.
In the case of `CCC(C)/C=C(C)/C=C/C1=CC2=CC(=O)C(C)(O)C(OC(C)=O)C2CO1` (centres undefined), the Potency result in test [1] and in [5] was “inactive” in each case. The results for the Potency in test [3], in [2] and in test [4] were 30.6 µM (active), 14.1 µM (active) and 34.3 µM (active), respectively.
On to `O=C(/C=C/c1ccccc1)OC[C@H]1O[C@@H](OC(=O)c2cc(O)c(O)c(O)c2)[C@H](O)[C@@H](O)[C@@H]1O`, for which the Potency result in test [1] and in test [5] was “inactive” throughout. Further, the Potency in [3] was 2.15 µM (active); in [2] it was 3.98 µM (active); in [4], 3.41 µM (active).
Regarding `COc1ccc(C2C(C(=O)O)C(C(=O)O)C2c2ccc(OC)cc2O[C@@H]2O[C@H](CO)[C@@H](O)[C@H](O)[C@H]2O)c(O[C@@H]2O[C@H](CO)[C@@H](O)[C@H](O)[C@H]2O)c1` (some centres undefined), the Potency result in test [1] and in [5] was “inactive” each time. Besides, the Potency is 9.26 µM (active) in test [3], 7.94 µM (active) in [2] and 11.7 µM (active) in [4].
Turning to `COc1cccc(CNc2ccc(S(=O)(=O)Nc3nc4ccccc4s3)cc2)c1O`, the Potency entry in [1] and in test [6] was “inactive” throughout. For the same compound, the Potency in [3] was 3.93 µM (active); in test [2], 3.55 µM (active); in test [5] it was 6.31 µM (active); in test [4], 3.93 µM (active). The result in test [7] and in test [8] was inactive.
For `C[C@@H]1[C@H]2[C@H](O[C@@H]3O[C@H](CO)[C@@H](O)[C@H](O)[C@H]3O)OC=C(C(=O)O)[C@H]2C[C@@H]1OC(=O)/C=C/c1ccc(O)cc1`, the Potency result in test [1] is “inactive”. In addition, in test [2], the Potency was 31.6 µM (active).
On the same counts, the results for `Cc1cc(-n2c(=O)[nH]c(=O)n(C)c2=O)ccc1Oc1ccc(SC(F)(F)F)cc1` are “inactive” and 15.8 µM (active).
In the same order, the values of `CC1=CCC[C@@H]2[C@](CCc3ccoc3)(C(=O)O)[C@H](C)CC[C@@]12C` are “inactive” and 8.91 µM (active).
Regarding `CC1(C)CC[C@]2(C(=O)O)CC[C@]3(C)C(=CCC4[C@@]5(C)CC[C@H](O[C@@H]6O[C@H](C(=O)O)[C@@H](O)[C@H](O)[C@H]6O)C(C)(C)C5CC[C@]43C)C2C1` (some centres undefined), the Potency result in test [1] and in test [5] was “inactive” throughout. The Potency in [3] is 5.84 µM (active); in test [4] it was 6.55 µM (active).
For `C=C1C2CCC3CC2(CC(O)C2(O)C1CC(OC1OC(CO)C(O)C(O)C1O)C2(C)C)CC3(C)O` (centres undefined), the Potency entry in [1] and in [9] was “inactive” in each case. The Potency in test [2] was 20 µM (active); in [5], 8.91 µM (active); in test [4], 9.61 µM (active); in [10], 35.5 µM (active). In addition, the call in [7] and in test [8] was inactive.
Regarding `C=Cc1ccc(O[C@@H]2O[C@H](CO[C@@H]3O[C@@H](C)[C@H](O)[C@@H](O)[C@H]3O)[C@@H](O)[C@H](O)[C@H]2O)cc1`, the Potency entry in test [1] and in test [2] was “inactive” in each case.
As to `COc1ccc2c(c1)C=C1Cn3c-2c(C2CCCCC2)c2ccc(cc23)C(=O)NS(=O)(=O)N(C)CCOCCN(C)C1=O`, the Potency result in test [1] is “inactive”. Moreover, in test [2], the Potency is 2.51 µM (active).
Consider `C[C@@H]1O[C@@H](O[C@H]2[C@H](O[C@H]3[C@H](O[C@H]4CC[C@@]5(C)C(CC[C@]6(C)C5CC=C5[C@@H]7CC(C)(C)C[C@@H](O)[C@]7(C)CC[C@]56C)[C@@]4(C)CO)O[C@H](C(=O)O)[C@@H](O)[C@@H]3O)O[C@H](C(=O)O)[C@H](O)[C@@H]2O)[C@H](O)[C@H](O)[C@H]1O` (some centres undefined), for which the outcome in test [1] was “inactive [at 9.29 µM]”. For the same compound, the Potency entry in test [2] is “inactive”.
As to `CC(=O)O[C@H]1C[C@@]2(C)[C@@H](CC[C@H]3[C@@]4(C)C=CC(=O)[C@@H](C)[C@@H]4[C@H](OC(C)=O)C(=O)[C@@]32C)/C1=C(\CCC=C(C)C)C(=O)O`, the Potency entry in [1] and in test [2] was “inactive” in each case.
Turning to `Cc1c(Cc2ccc3ccccc3n2)c2cc(F)ccc2n1CC(=O)O`, the Potency result in test [1] was “inactive”. The Potency in test [2] is 35.5 µM (active).
`C=CC1(C)C=C2CC[C@H]3[C@@](C)(C(=O)O)CCC[C@]3(C)C2CC1` (some centres undefined): the Potency entry in test [1] is “inactive”. For the same compound, the Potency in test [3] was 15.3 µM (active); in test [2], 7.94 µM (active); in [5] it was 3.55 µM (active); in test [4], 9.67 µM (active); in [10], 70.8 µM (active). Besides, the result in test [7] and in test [8] was inactive.
